# Screening results as filed in PubChem.
# Sampled rows, rich in hits. Any-hit rate of the full collection: about 19%.
# MCF10A rereplic: inducers of DNA re-replication in MCF 10A breast cells; Potency, µM (series often up to 46.1 µM), without a hit: at the top dose activity, positive = re-replication, usual class: activators; 350,000 compounds, 2.9% hits; AID 624296; MCF 10A DNA re-replication, Hoechst nuclear intensity, 48 h; also: potency is read from the fitted curve at half-maximal effect; % of control where 0% means no effect; nearly all actives have a fitted effect of over 50% in size
# TDP1 cell noCPT: qHTS for Inhibitors of human tyrosyl-DNA phosphodiesterase 1 (TDP1): qHTS in cells in absence of CPT | AID 686978, 2013 | Potency, µM (top dose mostly 46.2 µM), for the others: top-dose activity change, negative = growth inhibition, most hits filed as inhibitors | DT40 Tdp1-/- hTDP1 cells, no CPT, ATP luminescence, 48 h | 420,000 compounds, 15% hits; also: potency is read from the fitted curve at half-maximal effect; % is scaled to controls: 0 for no effect and ±100 for the full control effect; nearly all actives have a fitted effect of over 55% in size
#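 A cellular qHTS used chicken DT40 cells lacking endogenous Tdp1 but carrying stably transfected human TDP1. Compounds were applied without camptothecin, and cell growth kinetics were judged by ATP-dependent luminescence after ≥48 hr.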
# IL-1B inflam inh: blocks inflammasome-driven IL-1 beta release | THP-1 LPS/ATP IL-1B secretion, AlphaLISA, 16 h; hits give low values | activity change, % at 57.5 µM | 360,000 compounds, 4.7% hits; in the data active = activity change below about -50%; inconclusive = mostly about -30% to -49%; also: % is scaled to controls: 0 for no effect and ±100 for the full control effect
#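 Secreted IL-1B measured by AlphaLISA bead assay after 16 h compound exposure of THP-1 cells; compounds (final up to 57.5 uM) added 1 h before LPS (250 ng/mL) and ATP (1.25 mM) stimulation; lower signal means less secretion.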
# SW480 rerep: induces DNA re-replication in SW480 colon adenocarcinoma cells; SW480 DNA re-replication, Hoechst DNA content imaging, 48 h; Potency, µM (highest dose often 46.1 µM), without a hit: at the highest dose re-replication activation, most hits filed as activators; 340,000 compounds, 1.8% hits; AID 624297; also: potency is read from the fitted curve at half-maximal effect; % of control where 0% means no effect; nearly all actives have a fitted effect of over 55% in size
#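 Quantitative HTS format with DMSO vehicle controls; 48 hr drug incubation at 37 C, then 40 min Hoechst staining and scanning imager measurement at 405 nm excitation.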
# DT40 TDP1 CPT: DT40-hTDP1 cell growth loss with CPT; chicken DT40 Tdp1-/-;hTDP1 cells + 20 nM CPT, ATP luminescence, 48 h; Potency, µM (titrated, usually from 46.2 µM), inactives show at the top dose activity change, negative = growth inhibition, usual class: inhibitors; 420,000 compounds, 12% hits; AID 686979; also: potency is read from the fitted curve at half-maximal effect; % is scaled to controls: 0 for no effect and ±100 for the full control effect; nearly all actives have a fitted effect of over 55% in size
#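 Cell growth measured by CellTiter-Glo luminescence after a minimum 48 h, 37 C compound exposure with 20 nM CPT in Tdp1-knockout DT40 cells stably expressing hTDP1, seeded 400/well; qHTS titration format.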
# Chronic BCR inh: blocks chronic active B-cell receptor signaling | 340,000 compounds, 0.05% hits | ABC-DLBCL IkBa-CBG/CBR reporter, luminescence ratio, 4 h | Potency, µM (series often up to 46.1 µM), for the others: top-dose activity change, negative = inhibition, usual class: inhibitors | AID 493014; active = well fitted inhibition curve with a large enough effect in the signal ratio, with a control signal flat, not every such curve was filed as active; inconclusive = small, poorly fitted or top-dose-only effect, or effect the other way, or a change in a side signal; the % refers to the signal ratio;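 also: potency is read from the fitted curve at half-maximal effect; plate controls were basal doxycycline-induced cells for no effect and cells given 10 µM MG132 for full effect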
#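 Concentration-response series (up to 46 uM) were applied to TMD8 dual-reporter cells for 4 h at 37C with doxycycline. Green/red ratio, after filter-overlap correction, defined %Activity; red signal alone was normalised to basal cells and zero luminescence.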
# * = called active by the depositor; ? = inconclusive; . = no result given. Unless noted, calls follow the shape of the dose curve; as a rule, active = well fitted curve in the direction sought with a large enough effect; inconclusive = small, poorly fitted or top-dose-only effect, or another doubt; inactive = no such curve, though single readings can be large; an effect the other way counts as inactive or inconclusive.
SMILES,MCF10A rereplic,TDP1 cell noCPT,IL-1B inflam inh,SW480 rerep,DT40 TDP1 CPT,Chronic BCR inh
COc1ccc2c(c1)c[n+](C)c1c3cc(OC)c(OC)cc3ccc21,.,1.2µM*,?,.,1.2µM*,.
CCN(CC)c1ccc2cc(-c3nc(-c4ccc(Cl)cc4Cl)cs3)c(=O)oc2c1,.,1%,.,.,2%,-1%
Cc1ccc(-c2ccc(=O)n(Cc3c(F)cccc3Cl)n2)cc1,-4%,18µM*,-29,1%,?,-6%
CN1CCc2cc3c(c4c2C1CC41CCC(=NO)CC1)OCO3 (configuration not stated),-6%,0%,-17,1%,3%,1%
C=CCn1c(=O)c2ccccc2n2c(SCC(=O)Nc3sc(C(=O)N(CC)CC)c(C)c3C(=O)OCC)nnc12,5%,15µM*,-17,?,23µM*,9%
Cc1ccccc1OCc1nnc(SCc2cc(=O)c3ccc(C)c(C)c3[nH]2)n1C,.,16µM*,.,.,?,.
CNc1ncncc1-c1ccccc1C,.,6%,.,.,-16%,.
COc1ccc(NC(=O)CN(C)CC(=O)N(C)C2(C#N)CCC(C)CC2)cc1 (configuration not stated),13%,-7%,-4,0%,-17%,5%
Cc1cc(N)n2ncc(-c3ccccc3)c2n1,18%,-13%,-14,1%,-9%,?
CN(C(=O)c1cccc(NC(=O)Cc2ccc(NC(=O)C3CCN(C(=O)c4ccccc4)CC3)cc2)c1)C1CC1,-3%,-13%,-2,-6%,-12%,.
CC(C)NC(=O)C1(C)CN(S(C)(=O)=O)CC(=O)N1Cc1cccc(C(F)(F)F)c1 (configuration not stated),.,?,-4,.,-2%,.
CCn1c(=O)c(=O)[nH]c2cc(C(=O)NC(C)c3ccc(S(N)(=O)=O)cc3)ccc21 (configuration not stated),1%,0%,12,-8%,4%,5%
C(=N\NC1=Nc2cccc3cccc1c23)/c1ccccn1,?,9.2µM*,111,14%,8.2µM*,?
CCn1c(=O)c2c(nc3n2CCN3c2ccc(OC)cc2)n(C)c1=O,.,-10%,.,.,?,21%
O=C(Nc1ccccc1C(F)(F)F)c1cc2nc(-c3ccccc3)cc(-c3ccccc3)n2n1,.,-14%,.,.,-13%,.
COc1ccc(-c2csc3ncnc(N4CCN(S(=O)(=O)c5ccc(Cl)s5)CC4)c23)cc1,4%,29µM*,52,-571%,?,-12%
CCOc1ccc(Oc2ccc(NS(=O)(=O)c3ccc(CCC(=O)O)cc3)cc2)cc1,.,?,19,.,-12%,.
CCOC(=O)C1(CCOc2ccccc2)CCN(Cc2ccc(O)cc2)CC1,?,?,0,?,?,?
CCCCCCCCN1C(=O)[C@H](CC(=O)N2CCN(C(=O)c3ccco3)CC2)C[C@@]2(C(=O)OC)CC(C)(C)CC=C12,.,15µM*,-51*,.,12µM*,.
O=C(c1cc(-c2ccc(Cl)cc2)n(-c2ccc(Cl)cc2)n1)N1CCOCC1,2%,?,-9,-7%,16µM*,-3%
O=C(NC(=S)Nc1cccc(NC(=O)c2ccc(Cl)cc2Cl)c1)c1cccs1,11%,?,2,-4%,?,-1%
COc1cc2[nH]c(Cl)c([N+](=O)[O-])c2cc1OC,-2%,21µM*,27,-23%,21µM*,3%
O=C1NC(c2ccco2)Nc2sc3c(c21)CCN(Cc1ccccc1)C3 (configuration not stated),-7%,16µM*,14,-1%,23µM*,30%
C[C@@H]1CN([C@@H](C)CO)C(=O)CCCn2nncc2CO[C@@H]1CN(C)S(=O)(=O)c1cn(C)cn1,.,7%,4,.,-2%,.
CN(CC(=O)NCCc1ccccc1)Cc1ccco1,23%,-27%,-3,-2%,-3%,-19%
SMILES,MCF10A rereplic,TDP1 cell noCPT,IL-1B inflam inh,SW480 rerep,DT40 TDP1 CPT,Chronic BCR inh
COc1ccc(/C=C/C(=O)NC(=S)NNC(=O)Cc2cccs2)cc1,?,?,71,8%,21µM*,-10%
Cc1ccc(S(=O)(=O)c2nc(-c3cccc(C)c3)oc2N2CCN(c3ccccc3)CC2)cc1,.,1.5µM*,.,.,?,.
CCC(C)N(C(=O)c1csnn1)C(C(=O)NC1CCCC1)c1ccc(F)cc1 (configuration not stated),-3%,-30%,17,-3%,-15%,-1%
CC(OC(=O)c1cccc(-n2cnnn2)c1)C(=O)Nc1cccc(Cl)c1 (configuration not stated),-1%,?,-1,?,?,0%
COCCSc1ccccc1C(=O)NCc1cccnc1,3%,-15%,-76*,30%,8%,?
COc1ccc(C)c2sc(N(Cc3cccnc3)C(=O)CCc3ccccc3)nc12,.,15µM*,.,.,?,-15%
O=C(O)C1=CC[C@@H](c2ccc(Cl)cc2)N(S(=O)(=O)c2ccc(Cl)cc2)[C@H]1c1ccccc1,2%,3%,5,-23%,-17%,?
COc1ccccc1CN1C2CCCC1CC(NC(=O)/C=C/c1ccccc1)C2 (configuration not stated),7%,?,-77*,4%,?,1%
CC(C)(C)c1cc(C(C)(C)C)c2oc(=O)c(-c3nc4ccccc4[nH]3)cc2c1,.,8.2µM*,.,.,9.2µM*,-7%
C/C=C/c1ccc(OCCN2CCc3ccccc3C2)c(OC)c1,?,?,0,1%,?,0%
C=CC1C(N2CCOCC2)C(C)(C)S1(=O)=O (configuration not stated),?,?,0,10%,23µM*,0%
O=C(CN1C(=O)c2ccccc2S1(=O)=O)Nc1cc(S(=O)(=O)N2CCOCC2)ccc1N1CCOCC1,.,-6%,.,.,-4%,.
COc1ccc(NS(=O)(=O)c2cccc(C(=O)NCc3ccccc3CN3CCOCC3)c2)cc1,?,?,-11,?,-30%,.
CCCS(=O)(=O)c1ncc(Cl)c(C(=O)N2CCN(c3ccc(OC)cc3)CC2)n1,.,3.7µM*,.,.,2.1µM*,?
Cn1c(=O)c2cc(C(=O)NCCCN3CCN(c4ccccc4F)CC3)sc2c2ccccc21,.,3.7µM*,.,.,3.7µM*,.
COc1ccc(OC)c(NC(=O)Cc2coc3ccc(C)cc23)c1,5%,?,0,-3%,?,5%
COc1ccc(S(=O)(=O)Nc2ccccn2)c(C)c1C,-2%,-17%,14,-5%,?,-2%
CCOC(=O)C1=C(C)NC(=O)CC1c1ccccc1OC (configuration not stated),5%,1%,22,-6%,-25%,?
CCNc1ncc2nc(C)c(=O)n(CCOC)c2n1,.,-6%,.,.,-6%,.
O=C1NC(=Nc2cccnc2)S/C1=C\c1cccc(F)c1,?,13µM*,33,-2%,?,?
